# Measurements reported in the supplement of paper PMC8728848.
# The sample as a whole holds a higher share of the strongest signals than the screen did.
# B1: MXA PilAct-eGFP (Myxococcus xanthus), Q59589 (protein)
# chain: MRVSRFNPRNRGFTLIELMIVVAIIGILAAIAIPNFIKFQARSKQSEAKTNLKALYTAQKSFFSEKDRYSDFANEIGFAPERGNRYGYRVSAAAGDCEVRNAADLPVPAAGVPCISNDSFRFGANSAIDDPTPVVARFVPQGAAGWNTTLGVQPTIADCPNCNFFAGARGNADNEATFDDWVIAGFEGSGQVGPCSEAGNVASGTPYNTRNDVACDGAAQ
# Legend:
# Experiment in all cases: glycan array binding signal (z-score within array); higher = stronger binding
# Conditions in all cases: glycan notation: IUPAC condensed, linker removed
# [1] = molecular target: Fuc(a1-2)Gal(b1-3)GalNAc(a1-3)[Fuc(a1-2)]Gal(b1-4)Glc
# How it was run: (§1)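 From the Consortium for Functional Glycomics database, 3228 arrays were curated, keeping only those whose protein sequence was available. Binding is given as a within-array Z-score averaged across arrays sharing a protein sequence and across linkers. Negative Z-scores can be read as non-binding.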
# [2] = molecular target: Fuc(a1-2)Gal(b1-3)GlcNAc(b1-3)GalNAc
# How it was run: as §1
# [3] = molecular target: Fuc(a1-2)Gal(b1-3)GlcNAc(b1-3)[Neu5Ac(a2-6)Gal(b1-4)GlcNAc(b1-6)]Gal(b1-4)Glc
# How it was run: as §1
# [4] = molecular target: Fuc(a1-2)Gal(b1-4)GlcNAc(b1-3)Gal(b1-4)GlcNAc
# How it was run: as §1
# [5] = molecular target: Fuc(a1-2)Gal(b1-4)GlcNAc(b1-3)Gal(b1-4)GlcNAc(b1-3)Gal(b1-4)GlcNAc
# How it was run: as §1
# [6] = molecular target: Fuc(a1-2)Gal(b1-4)[Fuc(a1-3)]GlcNAc(b1-2)Man(a1-3)[Fuc(a1-2)Gal(b1-4)[Fuc(a1-3)]GlcNAc(b1-2)Man(a1-6)]Man(b1-4)GlcNAc(b1-4)[Fuc(a1-6)]GlcNAc
# How it was run: as §1
# [7] = molecular target: Fuc(a1-2)Gal(b1-4)[Fuc(a1-3)]GlcNAc(b1-3)Gal(b1-4)[Fuc(a1-3)]GlcNAc(b1-3)Gal(b1-4)[Fuc(a1-3)]GlcNAc
# How it was run: as §1
# [8] = molecular target: Fuc(a1-2)Gal3S(b1-4)GlcNAc
# How it was run: as §1
# [9] = molecular target: Fuc(a1-2)[Gal(a1-3)]Gal(b1-4)GlcNAc
# How it was run: as §1
# [10] = molecular target: Fuc(a1-2)[Gal(a1-3)]Gal(b1-4)GlcNAc(b1-2)Man
# How it was run: as §1
# [11] = molecular target: Fuc(a1-2)[GalNAc(a1-3)]Gal(b1-4)GlcNAc(b1-2)Man(a1-3)[Fuc(a1-2)[GalNAc(a1-3)]Gal(b1-4)GlcNAc(b1-2)Man(a1-6)]Man(b1-4)GlcNAc(b1-4)GlcNAc
# How it was run: as §1
# [12] = molecular target: Fuc(a1-2)[GalNAc(a1-3)]Gal(b1-4)GlcNAc(b1-3)Gal(b1-4)GlcNAc
# How it was run: as §1
# [13] = molecular target: Fuc(a1-2)[GalNAc(a1-3)]Gal(b1-4)GlcNAc(b1-6)GalNAc
# How it was run: as §1
# [14] = molecular target: Fuc(a1-3)[Gal(b1-4)]GlcNAc(b1-6)[Gal(b1-3)GlcNAc(b1-3)]Gal(b1-4)Glc
# How it was run: as §1
# [15] = molecular target: Fuc(a1-3)[GalNAc(b1-4)]GlcNAc
# How it was run: as §1
# Gal(a1-3)Gal(b1-3)GlcNAc = molecular target: Gal(a1-3)Gal(b1-3)GlcNAc
# How it was run: as §1
# [16] = molecular target: Gal(b1-3)GlcNAc(b1-2)Man(a1-3)[GlcNAc(b1-4)][Gal(b1-3)GlcNAc(b1-2)Man(a1-6)]Man(b1-4)GlcNAc(b1-4)GlcNAc
# How it was run: as §1
# [17] = molecular target: Gal(b1-3)GlcNAc(b1-3)Gal(b1-4)GlcNAc(b1-2)[Gal(b1-3)GlcNAc(b1-3)Gal(b1-4)GlcNAc(b1-6)]Man(a1-6)[Gal(b1-3)GlcNAc(b1-3)Gal(b1-4)GlcNAc(b1-2)Man(a1-3)]Man(b1-4)GlcNAc(b1-4)[Fuc(a1-6)]GlcNAc
# How it was run: as §1
# [18] = molecular target: Gal(b1-3)GlcNAc(b1-3)Gal(b1-4)GlcNAc(b1-3)Gal(b1-4)GlcNAc(b1-2)[Gal(b1-3)GlcNAc(b1-3)Gal(b1-4)GlcNAc(b1-3)Gal(b1-4)GlcNAc(b1-6)]Man(a1-6)[Gal(b1-3)GlcNAc(b1-3)Gal(b1-4)GlcNAc(b1-3)Gal(b1-4)GlcNAc(b1-2)Man(a1-3)]Man(b1-4)GlcNAc(b1-4)[Fuc(a1-6)]GlcNAc
# How it was run: as §1
# [19] = molecular target: Gal(b1-3)[Fuc(a1-4)]GlcNAc(b1-3)Gal(b1-3)[Fuc(a1-4)]GlcNAc
# How it was run: as §1
# Gal(b1-4)Glc = molecular target: Gal(b1-4)Glc
# How it was run: as §1
# [20] = molecular target: Gal(b1-4)GlcNAc(b1-3)Gal(b1-4)GlcNAc(b1-2)[Gal(b1-4)GlcNAc(b1-3)Gal(b1-4)GlcNAc(b1-6)]Man(a1-6)[Gal(b1-4)GlcNAc(b1-3)Gal(b1-4)GlcNAc(b1-2)Man(a1-3)]Man(b1-4)GlcNAc(b1-4)GlcNAc
# How it was run: as §1
# [21] = molecular target: Gal(b1-4)GlcNAc(b1-3)Gal(b1-4)GlcNAc(b1-3)Gal(b1-4)GlcNAc(b1-3)Gal(b1-4)GlcNAc(b1-2)[Gal(b1-4)GlcNAc(b1-3)Gal(b1-4)GlcNAc(b1-3)Gal(b1-4)GlcNAc(b1-3)Gal(b1-4)GlcNAc(b1-6)]Man(a1-6)[Gal(b1-4)GlcNAc(b1-3)Gal(b1-4)GlcNAc(b1-3)Gal(b1-4)GlcNAc(b1-3)Gal(b1-4)GlcNAc(b1-2)Man(a1-3)]Man(b1-4)GlcNAc(b1-4)[Fuc(a1-6)]GlcNAc
# How it was run: as §1
# [22] = molecular target: Gal(b1-4)GlcNAc(b1-6)Gal(b1-4)GlcNAc
# How it was run: as §1
# Gal(b1-4)GlcNAc6P = molecular target: Gal(b1-4)GlcNAc6P
# How it was run: as §1
# Gal3S(b1-4)GlcNAc = molecular target: Gal3S(b1-4)GlcNAc
# How it was run: as §1
binder,measurement,setting,value
B1,glycan array binding signal (z-score),[1],0.469
same,glycan array binding signal (z-score),[2],-0.348
same,glycan array binding signal (z-score),[3],-0.4
same,glycan array binding signal (z-score),[4],0.643
same,glycan array binding signal (z-score),[5],2.63
same,glycan array binding signal (z-score),[6],-0.459
same,glycan array binding signal (z-score),[7],-0.292
same,glycan array binding signal (z-score),[8],-0.55
same,glycan array binding signal (z-score),[9],0.335
same,glycan array binding signal (z-score),[10],-0.112
same,glycan array binding signal (z-score),[11],3.39
same,glycan array binding signal (z-score),[12],-0.546
same,glycan array binding signal (z-score),[13],0.269
same,glycan array binding signal (z-score),[14],-0.768
same,glycan array binding signal (z-score),[15],-1.22
same,glycan array binding signal (z-score),Gal(a1-3)Gal(b1-3)GlcNAc,-1.1
same,glycan array binding signal (z-score),[16],0.003
same,glycan array binding signal (z-score),[17],6.11
same,glycan array binding signal (z-score),[18],4.94
same,glycan array binding signal (z-score),[19],-2.03
same,glycan array binding signal (z-score),Gal(b1-4)Glc,-1.09
same,glycan array binding signal (z-score),[20],-0.993
same,glycan array binding signal (z-score),[21],3.46
same,glycan array binding signal (z-score),[22],0.221
same,glycan array binding signal (z-score),Gal(b1-4)GlcNAc6P,0.348
same,glycan array binding signal (z-score),Gal3S(b1-4)GlcNAc,-0.174
